# Data as given in PubChem BioAssay (NCATS).
# Inconclusive results are not listed. Unmarked numbers belong to inactive results. Calls come from the whole dose curve; as a rule, active = well fitted inhibition curve with a large enough effect; inconclusive = small, poorly fitted or top-dose-only effect; inactive = no such curve, though single readings can be large or run the other way.
# Molecular target: Retinaldehyde dehydrogenase 3 (Homo sapiens) (UniProt P47895)
# Test: qHTS for Inhibitors of the Aldehyde Dehydrogenase Family (ALDH1A3) Primary screen (AID 2061315);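 note: plate controls were DMSO vehicle for no effect and reference inhibitor for full effect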
# Details: ALDH inhibition qHTS; series mostly up to 56 µM; activity change, negative = inhibition: at the top concentration
row,SMILES,"activity change, negative = inhibition"
1,CC(CO)C1CCC2(C)CC3C(CO)CC(O)C3C(C)(O)C/C=C/12 (centres undefined),10.8%
2,CC1=C2C[C@@]3(C)[C@@H](CCC[C@@H]3C)C[C@@]2(O)OC1=O,11.8%
3,CC(C)CC(=O)OC1OC=C(CO[C@@H]2O[C@H](CO)[C@@H](O)[C@H](O)[C@H]2O)C2CC(O)C(O)(CO)C12 (some centres undefined),11.6% [at 28 µM]
4,CC(C)Oc1ccc(-c2nc(-c3cccc4c3CCC4NCCC(=O)O)no2)cc1C#N (centres undefined),-5.47%
5,CC(C)CNC(=O)/C=C/CCCCc1ccc2c(c1)OCO2,2.74%
6,c1ccc(N2CCN(CCc3nn[nH]n3)CC2)cc1,-13.1%
7,C[C@@H]1O[C@@H](O[C@H]2[C@H](O)[C@@H](O[C@@H]3O[C@H](CO)[C@H](O)[C@H](O)[C@H]3O)[C@H](O[C@H]3CC[C@@]4(C)C(CC[C@]5(C)C4CC=C4[C@@H]6CC(C)(C)CC[C@]6(C(=O)O[C@@H]6O[C@H](CO)[C@@H](O)[C@H](O)[C@H]6O)CC[C@]45C)C3(C)C)O[C@@H]2C(=O)O)[C@H](O)[C@H](O)[C@H]1O (some centres undefined),4.15% [at 16.9 µM]
8,COCCCNC(=O)c1ccc(Cn2c(=O)c3ccccc3n(Cc3ccc(C(C)C)cc3)c2=O)cc1,12.9%
9,C[C@@H]1O[C@@H](O[C@@H]2CO[C@@H](O[C@H]3CC[C@@]4(C)C(CC[C@]5(C)C4CC=C4[C@@H]6CC(C)(C)CC[C@]6(C(=O)O[C@@H]6O[C@H](CO)[C@@H](O)[C@H](O)[C@H]6O)CC[C@]45C)[C@]3(C)CO)[C@H](O)[C@H]2O[C@@H]2O[C@H](CO)[C@@H](O)[C@H](O)[C@H]2O)[C@H](O)[C@H](O)[C@H]1O (some centres undefined),-20.8% [at 16.9 µM]
